Laboratory results reported in PubChem BioAssay (NCI).
This is part of a sample that, as a whole, favours compounds with a hit. Of some 83,000 tested, about 20% had one in any assay.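 Compound tested at a single concentration for 48 hours in 96-well plates; a percent growth value below 10 was scored as active.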 The source made the active and inactive calls.

Legend:
Test in all cases: NCI-60 one-dose screen, 48 h (100 = growth as untreated, 0 = no growth, -100 = all killed)
DU-145 prostate = settings: 10 µM unless noted
K-562 leukemia = settings: 10 µM unless noted
RXF 393 renal = settings: 10 µM unless noted
SF-295 CNS = settings: 10 µM unless noted
UACC-257 melanoma = settings: 10 µM unless noted
HCT-15 colon = settings: 10 µM
HT29 colon = settings: 10 µM unless noted
LOX IMVI melanoma = settings: 10 µM unless noted
SN12C renal = settings: 10 µM unless noted
CAKI-1 renal = settings: 10 µM unless noted
A498 renal = settings: 10 µM unless noted
HL-60(TB) leukemia = settings: 10 µM unless noted
MOLT-4 leukemia = settings: 10 µM
OVCAR-8 ovarian = settings: 10 µM unless noted
OVCAR-4 ovarian = settings: 10 µM unless noted
SK-OV-3 ovarian = settings: 10 µM unless noted
HS 578T breast = settings: 10 µM unless noted
BT-549 breast = settings: 10 µM
HCC-2998 colon = settings: 10 µM unless noted
A549/ATCC NSCLC = settings: 10 µM unless noted

Measured: growth

Nc1ncnc2c1c(C(=O)NO)cn2C1OC(CO)C(O)C1O (stereo unspecified)
active: DU-145 prostate -32.1% | K-562 leukemia -3.31% | RXF 393 renal -26.9% | SF-295 CNS -47.6% | UACC-257 melanoma -48% | HCT-15 colon -9.1% | HT29 colon 7.07% | LOX IMVI melanoma -5.18% | SN12C renal -31.9% | CAKI-1 renal -23.1% | A498 renal -30.1% | HL-60(TB) leukemia -43% | MOLT-4 leukemia -32.9% | OVCAR-8 ovarian -20.2% | OVCAR-4 ovarian 0.579% | SK-OV-3 ovarian -18.2% | HS 578T breast -7.9% | BT-549 breast -0.861% | HCC-2998 colon -38.7%

CO[C@@H]([CH2][Hg][S]C#N)[C@@H]([CH2][Hg][S]C#N)OC
inactive: A549/ATCC NSCLC 102% | DU-145 prostate 99.2% | K-562 leukemia 46.5% | RXF 393 renal 57.8% | SF-295 CNS 113% | UACC-257 melanoma 86.8% | HT29 colon 79.4% | SN12C renal 98.2% | CAKI-1 renal 107% | A498 renal 118% | HL-60(TB) leukemia 62.9% | MOLT-4 leukemia 101% | OVCAR-8 ovarian 107% | OVCAR-4 ovarian 95.4% | SK-OV-3 ovarian 119% | HS 578T breast 98.6% | BT-549 breast 107% | HCC-2998 colon 90.3%

CCOc1cc(/C=N\Nc2nnc(C)n2N)c(C)cc1N(CCCl)CCCl
inactive: A549/ATCC NSCLC 14.5% | DU-145 prostate 27.8% | RXF 393 renal 29.7% | HCT-15 colon 25.5% | HT29 colon 23.9% | SN12C renal 17.3% | CAKI-1 renal 11.8% | OVCAR-8 ovarian 19.5% | OVCAR-4 ovarian 14.6% | SK-OV-3 ovarian 40.1% | HS 578T breast 14.6% | BT-549 breast 17%
active: K-562 leukemia 7.77% | SF-295 CNS -26.6% | UACC-257 melanoma -5.96% | LOX IMVI melanoma 1.98% | A498 renal -26% | HL-60(TB) leukemia -48.9% | MOLT-4 leukemia -9.42% | HCC-2998 colon 3.97%

CC(CC(C#N)(c1ccccc1)c1ccccc1)N1CCOCC1 (stereo unspecified)
inactive: A549/ATCC NSCLC 95.6% | DU-145 prostate 105% | K-562 leukemia 83.5% | RXF 393 renal 112% | UACC-257 melanoma 106% | HCT-15 colon 102% | HT29 colon 106% | LOX IMVI melanoma 102% | CAKI-1 renal 92.9% | A498 renal 88.8% | HL-60(TB) leukemia 86.4% | MOLT-4 leukemia 82.3% | OVCAR-8 ovarian 108% | OVCAR-4 ovarian 108% | SK-OV-3 ovarian 109% | HS 578T breast 111% | BT-549 breast 111%

O=C(O)c1[nH]c(=O)[nH]c(=O)c1F
inactive: A549/ATCC NSCLC 90.1% | DU-145 prostate 96.6% | K-562 leukemia 107% | RXF 393 renal 103% | SF-295 CNS 89.2% | UACC-257 melanoma 103% | HCT-15 colon 93.6% | HT29 colon 106% | LOX IMVI melanoma 84.6% | SN12C renal 96.3% | CAKI-1 renal 66.8% | A498 renal 82.5% | HL-60(TB) leukemia 117% | MOLT-4 leukemia 49.7% | OVCAR-8 ovarian 81.7% | OVCAR-4 ovarian 112% | SK-OV-3 ovarian 112% | HS 578T breast 123% | BT-549 breast 111% | HCC-2998 colon 64.9%

COc1cc[c]([Hg][Cl])cc1
active: RXF 393 renal -42.2% | HCT-15 colon -42.8% | LOX IMVI melanoma -84.2% | SN12C renal -6.35% | HL-60(TB) leukemia -22.4% | MOLT-4 leukemia -7.01%
inactive: A549/ATCC NSCLC 94.8% | K-562 leukemia 17% | SF-295 CNS 93.3% | UACC-257 melanoma 65.5% | HT29 colon 48.5% | CAKI-1 renal 78.6% | A498 renal 84.8% | OVCAR-8 ovarian 69.8% | OVCAR-4 ovarian 65.1% | SK-OV-3 ovarian 120% | HS 578T breast 30.5% | BT-549 breast 45.5% | HCC-2998 colon 88.7%

CC(C)(NC(=O)c1nn(CCCCCF)c2ccccc12)c1ccccc1
inactive: A549/ATCC NSCLC 76.4% | DU-145 prostate 102% | K-562 leukemia 89.8% | RXF 393 renal 112% | SF-295 CNS 101% | UACC-257 melanoma 77% | HCT-15 colon 96.3% | HT29 colon 81.9% | LOX IMVI melanoma 96.3% | SN12C renal 101% | A498 renal 94.8% | HL-60(TB) leukemia 88.3% | MOLT-4 leukemia 71.9% | OVCAR-8 ovarian 83.5% | OVCAR-4 ovarian 88.5% | SK-OV-3 ovarian 87.8% | HS 578T breast 96.6% | BT-549 breast 73.5% | HCC-2998 colon 105%

O=C(CCCN1CCC2(CC1)C(=O)NCN2c1ccc(F)cc1)c1ccc(F)cc1
inactive: DU-145 prostate 122% | K-562 leukemia 113% | RXF 393 renal 102% | SF-295 CNS 180% | UACC-257 melanoma 104% | HCT-15 colon 105% | HT29 colon 111% | LOX IMVI melanoma 106% | SN12C renal 98% | CAKI-1 renal 121% | A498 renal 106% | HL-60(TB) leukemia 100% | MOLT-4 leukemia 103% | OVCAR-8 ovarian 97.8% | OVCAR-4 ovarian 108% | SK-OV-3 ovarian 98.4% | HS 578T breast 133% | BT-549 breast 97.3% | HCC-2998 colon 100%
